NIH3T3 tox = Cytotoxic Profiling in NIH 3T3 Cell Line of Diverse Libraries Using Quantitative High-Throughput Screening | NIH 3T3 viability, CellTiter-Glo ATP luminescence, 48-72 h | Potency, µM (top dose mostly 96.7 µM), usual class: inhibitors | 94,000 compounds, 4.3% hits | AID 1345082, 2018; also: nearly all actives have a fitted effect of over 55% in size
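Cytotoxicity was measured by CellTiter-Glo ATP luminescence after 48 or 72 h compound exposure at 37 °C. Mouse NIH 3T3 fibroblasts were seeded at 400 cells/well and dosed by 23 nL pin transfer.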
Luciferase inh = Firefly luciferase inhibition profiling of diverse chemical library using quantitative high-throughput screening. Luciferin 4-monooxygenase (Photinus pyralis), P08659. purified P. pyralis luciferase, luminescence, biochemical. Potency, µM (series often up to 115 µM), actives largely listed as inhibitors. 76,000 compounds, 2.5% hits; also: nearly all actives have a fitted effect of over 65% in size
Target sequence (P08659 whole entry, looked up): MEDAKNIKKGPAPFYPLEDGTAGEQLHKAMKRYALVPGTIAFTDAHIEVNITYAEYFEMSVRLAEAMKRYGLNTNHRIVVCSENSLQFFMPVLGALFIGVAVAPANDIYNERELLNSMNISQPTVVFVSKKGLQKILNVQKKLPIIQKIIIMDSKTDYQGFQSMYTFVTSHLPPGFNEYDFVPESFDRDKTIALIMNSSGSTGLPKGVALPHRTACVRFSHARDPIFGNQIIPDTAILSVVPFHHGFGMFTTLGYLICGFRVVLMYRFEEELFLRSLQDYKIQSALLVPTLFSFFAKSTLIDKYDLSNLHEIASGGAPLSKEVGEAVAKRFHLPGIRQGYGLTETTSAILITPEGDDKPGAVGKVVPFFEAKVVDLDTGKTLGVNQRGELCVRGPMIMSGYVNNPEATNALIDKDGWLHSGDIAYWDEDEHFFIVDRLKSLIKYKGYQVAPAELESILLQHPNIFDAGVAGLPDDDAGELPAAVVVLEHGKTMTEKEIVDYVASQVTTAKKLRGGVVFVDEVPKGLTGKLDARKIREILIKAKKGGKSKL
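Purified 10nM P. pyralis luciferase with 10uM D-luciferin and 10uM ATP in 50mM Tris acetate pH 7.5, 10mM Mg acetate, 0.01% Tween-20, 0.05% BSA. qHTS titration; luminescence read by CCD imager.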
NPR1 antag = Natriuretic polypeptide receptor (hNpr1) antagonism - Primary qHTS; Atrial natriuretic peptide receptor 1 (Homo sapiens), P16066; HEK293 hNpr1 GloSensor cGMP, ANP-stimulated luminescence; Potency, µM (titrated, usually from 46.3 µM), actives largely listed as inhibitors; 76,000 compounds, 1.6% hits; AID 1347048, 2019; calls by dose curve; also: nearly all actives have a fitted effect of over 60% in size
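HEK293 cells stably expressing human Npr1 and cGMP GloSensor pGS-40F, loaded 2 h with 2% GloSensor reagent, given compound 30 min at room temperature. Luminescence read before and 20 min after 0.1 nM hNppA.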
HEK293 tox = Cytotoxic Profiling in HEK 293 Cell Line of Diverse Libraries Using Quantitative High-Throughput Screening. HEK 293 viability, ATP luminescence (CellTiter-Glo), 48-72 h. 94,000 compounds, 6.6% hits. AID 1345083, 2018. Potency, µM (titrated, usually from 115 µM), usual class: inhibitors; also: nearly all actives have a fitted effect of over 60% in size
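HEK 293 cells seeded at 250 cells/well were exposed to compound for 48 or 72 hr at 37 degree Celsius. Viability taken as ATP content by CellTiter-Glo luminescence.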
A number is an active result; n = inactive; u = inconclusive; x = no result shown; ! = not active in a repeat. An excerpt weighted towards active compounds, which were near 11% of everything screened. Unless noted, calls follow the shape of the dose curve; as a rule, active = well fitted curve in the direction sought with a large enough effect; inconclusive = small, poorly fitted or top-dose-only effect, or another doubt; inactive = no such curve, though single readings can be large; an effect the other way counts as inactive or inconclusive.

SMILES	NIH3T3 tox	Luciferase inh	NPR1 antag	HEK293 tox
Cc1cccc(-c2cnc3[nH]cc(CC(N)=O)c3c2)c1	u	n	n	u
CCc1c(C)nc(-c2ccc(F)cc2)n(CC(=O)Nc2ccc(OC)c(OC)c2)c1=O	n	n	n	n
COc1ccccc1-c1ccc2c(C(=O)N3CCC(Cc4ccccc4)CC3)nn(C)c2n1	u	x	x	79µM
O=C(NCCc1ccc(F)cc1)C1CN(C2CCCCC2)C(=O)N1 (stereo not drawn)	n	x	x	n
O=C(NC1CCCC1)N1CCN(c2nccc(Nc3ccccc3Cl)n2)CC1	u	x	x	39.8µM
COc1ccc(CCNC(=O)c2noc(-c3ccccc3F)n2)cc1OC	u	n	u	31.6µM
O=C(c1ccccc1F)N1CCC2(CC1)C(=NC1CCCC1)NC(=O)N2c1cccnc1	35µM	x	x	n
CC(O)CNc1ccc(-c2nc(CCCc3ccccc3)no2)cn1 (stereo not drawn)	u	44.7µM	n	u
O=C(Cc1c[nH]c2ncc(-c3cccnc3)cc12)NCc1cccc(F)c1	25µM	n	n	u
C=CCNC(=O)N[C@H]1CO[C@H]2[C@@H]1OC[C@@H]2Nc1nccc(-c2ccc(OC)cc2)n1	u	n	n	89µM
COc1ccc(NC(=O)CN2C(=O)COc3ccc(C(=O)COc4cccc(F)c4)cc32)cc1	40µM	n	n	n
CC(C)c1ccc(-n2cc(CN3CCN(C(=O)N(C)C)CC3)cn2)cc1	n	28µM	n	u
O=C(OCc1ccccc1)N1CCC2(CC1)C(=O)NN=C2C1CC1	n	n	n	112µM
O=C(Cc1cccc(Cl)c1)N1CCC2(C1)C(=O)N(CCc1ccccc1)c1ccccc12 (stereo not drawn)	44.7µM!	n	n	31.6µM
CCNc1cc(N2CCC(CCC(=O)NC3CCCC3)CC2)ncn1	n	n	n	n
O=C(c1nc2cccnc2n(CCc2ccccc2)c1=O)N1CCCC1	n	x	x	n
O=C(CN1C(=O)NC2(CCOCC2)C1=O)Nc1ccc2c(c1)OCCO2	n	44.7µM	n	n
O=C(Cc1c[nH]c2ncc(-c3cccc(F)c3)cc12)NCc1cccnc1	u	n	u	71µM
CN(Cc1ccc(F)cc1)Cc1cn(-c2ccccc2)nn1	n	n	n	n
CCc1nc2c(c(-c3ccc(Cl)cc3)n1)CCN(Cc1ccc(C(F)(F)F)cc1)CC2	n	n	n	50.1µM
O=C(c1ccccc1F)N1CCN(c2nccc(Nc3ccccc3F)n2)CC1	u	x	x	35.5µM
O=C(O)CCn1ncc2cc(OCC3CCN(C(=O)CCC(F)(F)F)CC3)ccc21	12.6µM	n	n	n
CCOCC1(C)COc2ccc(C(=O)Nc3ccccn3)cc2N1 (stereo not drawn)	u	15.8µM	u	u
CN1C(=O)CCC2(C(=O)O)CCCC=C12 (stereo not drawn)	n	n	n	n
Cc1c(C(=O)N[C@H]2[C@H]3CCO[C@H]3[C@@H]2N(C)C)[nH]c2c(F)cccc12	n	n	n	n
SMILES	NIH3T3 tox	Luciferase inh	NPR1 antag	HEK293 tox
O=C(CN1CCCc2nc(-c3ccccc3)ncc2C1=O)NCCCn1cccn1	n	x	x	n
O=C(NC1CCCCC1)C1CCCN(Cc2cccc(-c3cccs3)c2)C1 (stereo not drawn)	28µM	x	x	u
COc1cccc(CN2CCCC3(COc4ccccc4C(=O)N3)C2)c1 (stereo not drawn)	u	n	n	u
CC1CCC(NC(=O)C2CCN(c3cc(C(F)(F)F)ncn3)CC2)CC1 (stereo not drawn)	u	u	2.24µM	u
CCN1CCN(C(=O)c2nc3sccn3c2-c2cccnc2)CC1	n	x	x	n
Cc1ccc(OC(=O)N2CCC(Oc3ccc4c(cnn4CCC(=O)O)c3)CC2)cc1	35.5µM	n	n	n
COc1ccc(NC(=O)NC[C@H]2Cn3cc(-c4ccc(C)cc4)nc3CO2)cc1	u	n	n	u
O=S(=O)(c1ccc2c(c1)OCCO2)N1CC[C@@H]2COCCN(Cc3cccnc3)[C@@H]2C1	u	n	n	u
Cc1cc(=O)n(CC(=O)Nc2ccc(F)cc2)c(N2CCN(c3ccccc3)CC2)n1	u	n	n	u
